Inconclusive results are not listed. Active and inactive are the calls of the source. Calls follow the shape of the dose curve; as a rule, active = well fitted curve in the direction sought with a large enough effect; inconclusive = small, poorly fitted or top-dose-only effect, or another doubt; inactive = no such curve, though single readings can be large; an effect the other way counts as inactive or inconclusive.
Legend:
[1] = target: Rap guanine nucleotide exchange factor 3 (Homo sapiens) (UniProt O95398); experiment: Confirmatory qHTS for antagonist of cAMP-regulated guanine nucleotide exchange factor 3 (EPAC1) (AID 1645880); also: nearly all actives have a fitted effect of over 55% in size; also: potency is read from the fitted curve at half-maximal effect
Summary of the method: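 Nucleotide exchange uses 100 nM EPAC1, 250 nM RAP1B-BODIPY-GDP and 50 uM GDP, with compounds in a concentration-titration series. After 5 min at room temperature, fluorescence (480 nm ex/540 nm em) is read every 5 min for 30 min. Data are normalized to control ATA and DMSO.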

[2] = target: Rap guanine nucleotide exchange factor 3 (Homo sapiens) (UniProt O95398); experiment: Confirmatory qHTS for agonist of cAMP-regulated guanine nucleotide exchange factor 3 (EPAC1) (AID 1645881); also: nearly all actives have a fitted effect of over 75% in size; also: potency is read from the fitted curve at half-maximal effect;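 as to activation: EPAC1 catalysed release of BODIPY-GDP from Rap1B seen as fluorescence loss; 100% = effect of cAMP agonist control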
[3] = target: Rap guanine nucleotide exchange factor 4 (Homo sapiens) (UniProt Q8WZA2); experiment: Confirmatory qHTS for agonist of cAMP-regulated guanine nucleotide exchange factor 4 (EPAC2) (AID 1645884);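 also: nucleotide exchange releases bodipy-GDP from Rap1 and this lowers its fluorescence; nearly all actives have a fitted effect of over 65% in size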; also: potency is read from the fitted curve at half-maximal effect; as to activation: % is scaled to controls: 0 for no effect and ±100 for the full control effect
[4] = target: Rap guanine nucleotide exchange factor 4 (Homo sapiens) (UniProt Q8WZA2); experiment: Confirmatory qHTS for antagonist of cAMP-regulated guanine nucleotide exchange factor 4 (EPAC2) (AID 1645885); also: nearly all actives have a fitted effect of over 25% in size; also: potency is read from the fitted curve at half-maximal effect; as to activity change, negative = inhibition: % is scaled to controls: 0 for no effect and ±100 for the full control effect
[5] = target: Rap guanine nucleotide exchange factor 3 (Homo sapiens) (UniProt O95398); experiment: Counterscreen qHTS for antagonist of cAMP-regulated guanine nucleotide exchange factor 3 (EPAC1) (AID 1645888);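 also: fluorescence loss as bound BODIPY-GDP is released from Rap1B; % of control where 0% means no effect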
Summary of the method: (§1)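 Measured: fluorescence of BODIPY-GDP bound to Rap1B, which falls as exchange proceeds. Conditions include 50 uM competing GDP, 5 and 30 min reads, and a later cAMP challenge for antagonist detection.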

[6] = target: Rap guanine nucleotide exchange factor 3 (Homo sapiens) (UniProt O95398); experiment: Counterscreen qHTS for agonist of cAMP-regulated guanine nucleotide exchange factor 3 (EPAC1) (AID 1645889); also: nearly all actives have a fitted effect of over 40% in size; also: potency is read from the fitted curve at half-maximal effect; as to activation: % of control where 0% means no effect
Summary of the method: as §1

Chain of Rap guanine nucleotide exchange factor 4 (Homo sapiens) (Q8WZA2 whole entry, looked up): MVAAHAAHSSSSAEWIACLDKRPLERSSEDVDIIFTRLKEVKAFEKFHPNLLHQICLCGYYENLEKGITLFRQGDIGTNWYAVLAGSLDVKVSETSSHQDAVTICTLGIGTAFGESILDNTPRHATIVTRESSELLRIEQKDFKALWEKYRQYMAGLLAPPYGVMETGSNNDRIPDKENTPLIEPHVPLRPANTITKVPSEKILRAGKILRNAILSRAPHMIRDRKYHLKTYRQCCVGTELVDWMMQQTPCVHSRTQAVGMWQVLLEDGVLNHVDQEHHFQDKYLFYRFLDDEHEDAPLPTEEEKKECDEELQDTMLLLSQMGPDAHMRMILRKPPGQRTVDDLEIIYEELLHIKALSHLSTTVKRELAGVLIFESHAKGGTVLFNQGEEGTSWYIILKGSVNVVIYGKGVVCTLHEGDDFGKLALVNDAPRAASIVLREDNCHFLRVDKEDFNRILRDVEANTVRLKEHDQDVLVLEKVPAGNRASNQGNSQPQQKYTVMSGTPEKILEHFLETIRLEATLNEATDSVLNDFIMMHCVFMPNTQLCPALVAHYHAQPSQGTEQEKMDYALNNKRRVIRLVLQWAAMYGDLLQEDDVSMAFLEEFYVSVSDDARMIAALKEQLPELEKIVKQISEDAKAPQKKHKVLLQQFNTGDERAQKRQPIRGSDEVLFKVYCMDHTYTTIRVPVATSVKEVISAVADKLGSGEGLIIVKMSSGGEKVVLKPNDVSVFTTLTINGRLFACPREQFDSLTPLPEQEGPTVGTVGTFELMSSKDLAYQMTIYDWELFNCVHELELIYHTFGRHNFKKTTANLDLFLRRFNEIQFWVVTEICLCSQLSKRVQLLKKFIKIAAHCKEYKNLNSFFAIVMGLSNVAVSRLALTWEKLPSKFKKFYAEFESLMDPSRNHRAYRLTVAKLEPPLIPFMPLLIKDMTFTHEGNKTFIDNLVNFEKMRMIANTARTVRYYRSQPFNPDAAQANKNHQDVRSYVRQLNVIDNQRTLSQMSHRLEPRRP
Chain of Rap guanine nucleotide exchange factor 3 (Homo sapiens) (O95398 whole entry, looked up): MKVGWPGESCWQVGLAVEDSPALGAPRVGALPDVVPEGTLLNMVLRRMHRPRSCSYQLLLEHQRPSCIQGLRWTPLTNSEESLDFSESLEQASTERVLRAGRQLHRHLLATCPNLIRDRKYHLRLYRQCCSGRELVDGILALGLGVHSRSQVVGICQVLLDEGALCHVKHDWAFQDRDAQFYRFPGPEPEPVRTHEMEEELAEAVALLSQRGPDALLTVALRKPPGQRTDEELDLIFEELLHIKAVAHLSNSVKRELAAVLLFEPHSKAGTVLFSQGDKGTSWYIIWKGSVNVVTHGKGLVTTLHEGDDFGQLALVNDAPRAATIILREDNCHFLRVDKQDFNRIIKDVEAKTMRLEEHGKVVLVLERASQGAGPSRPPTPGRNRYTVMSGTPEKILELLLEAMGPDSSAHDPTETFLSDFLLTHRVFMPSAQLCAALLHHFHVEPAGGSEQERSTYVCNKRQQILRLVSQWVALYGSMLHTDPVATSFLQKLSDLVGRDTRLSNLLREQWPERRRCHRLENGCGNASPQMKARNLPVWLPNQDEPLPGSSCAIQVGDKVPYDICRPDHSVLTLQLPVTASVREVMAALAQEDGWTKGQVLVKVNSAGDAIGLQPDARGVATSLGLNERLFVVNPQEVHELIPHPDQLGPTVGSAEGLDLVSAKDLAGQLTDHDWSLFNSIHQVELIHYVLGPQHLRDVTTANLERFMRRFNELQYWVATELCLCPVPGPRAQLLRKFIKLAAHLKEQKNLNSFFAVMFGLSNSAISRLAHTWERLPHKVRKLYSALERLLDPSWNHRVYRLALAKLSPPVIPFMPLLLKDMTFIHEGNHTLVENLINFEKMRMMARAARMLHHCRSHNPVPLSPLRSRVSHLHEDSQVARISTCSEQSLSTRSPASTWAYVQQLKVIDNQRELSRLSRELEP

Cc1ccc(CNS(=O)(=O)c2ccc(-n3cnnn3)c(C)c2)cc1
inactive: Potency [1] | Potency [2] | activation [3] 4.56% [at 17.1 µM, percent relative to cAMP agonist control] | Potency [4] | activity change, negative = inhibition [5] 3.48% [at 30.8 µM] | activation [6] 5.31% [at 30.8 µM]

COc1ccccc1Oc1ccnc2cc(Cl)ccc12
inactive: Potency [1] | Potency [2] | activation [3] 3.38% [at 17.1 µM, percent relative to cAMP agonist control] | Potency [4] | activity change, negative = inhibition [5] 3.13% [at 30.8 µM] | activation [6] 5.9% [at 30.8 µM]

CC(=O)Nc1ccc(C=NNc2ccc(S(=O)(=O)Nc3ccccc3C(=O)O)cc2[N+](=O)[O-])cc1
active: Potency [1] 28.2 µM
inactive: Potency [2] | activation [3] 0.331% [at 17.1 µM, percent relative to cAMP agonist control] | Potency [4] | activity change, negative = inhibition [5] 0.935% [at 30.8 µM] | activation [6] 13.4% [at 30.8 µM]

COc1ccc(-c2cc(C(F)(F)F)nc(SCC(=O)NCCc3ccccc3)n2)cc1OC
inactive: Potency [1] | Potency [2] | Potency [3] | Potency [4] | Potency [5] | Potency [6]

Nc1ncnc2c1nc(Br)n2[C@@H]1O[C@@H]2COP(=O)(O)O[C@H]2[C@H]1O
inactive: Potency [4] | Potency [5] | Potency [6]
active: Potency [1] 5.36 µM | Potency [2] 7.08 µM | Potency [3] 2.24 µM

Cc1ccc(C)c(NC(=O)CN(C)C(=O)c2cccc(S(=O)(=O)N3CCCC3)c2)c1
inactive: Potency [1] | Potency [2] | Potency [3] | Potency [4] | Potency [5] | Potency [6]

C=CCN(CC=C)Cc1cc(=O)oc2ccc3ccccc3c12
inactive: Potency [1] | Potency [2] | activation [3] -1.79% [at 17.1 µM, percent relative to cAMP agonist control] | Potency [4] | activity change, negative = inhibition [5] -12.3% [at 30.8 µM] | activation [6] 4.33% [at 30.8 µM]

Brc1ccc(-c2csc(-c3c[nH]c4ccccc34)n2)cc1
inactive: Potency [1] | Potency [2] | activation [3] 6.69% [at 17.1 µM, percent relative to cAMP agonist control] | Potency [4] | activity change, negative = inhibition [5] 3.69% [at 30.8 µM] | activation [6] 15.5% [at 30.8 µM]

C=CC(=C)CC(NC)c1ccccc1 (stereo unspecified)
inactive: Potency [1] | Potency [2] | Potency [3] | Potency [5] | Potency [6]
active: Potency [4] 84.9 µM

CCCCC(=O)Nc1cccc(NC(=O)c2ccccc2Br)c1
inactive: Potency [1] | Potency [2] | Potency [3] | Potency [4] | Potency [5] | Potency [6]

O=C1c2cccc3cccc(c23)N1Cc1ccc(F)cc1
inactive: Potency [1] | Potency [2] | activation [3] 1.12% [at 17.1 µM, percent relative to cAMP agonist control] | Potency [4] | activity change, negative = inhibition [5] -16.7% [at 30.8 µM] | activation [6] 4.85% [at 30.8 µM]

O=c1oc2ccccc2nc1/C=C(O)/C=C\c1ccccc1
inactive: Potency [1] | Potency [2] | activation [3] 2.36% [at 17.1 µM, percent relative to cAMP agonist control] | Potency [4] | activity change, negative = inhibition [5] -9.13% [at 30.8 µM] | activation [6] -0.436% [at 30.8 µM]

CC(C)OC(=O)NC(c1ccccc1)C(Cl)(Cl)Cl (stereo unspecified)
inactive: Potency [1] | Potency [2] | activation [3] 4.21% [at 17.1 µM, percent relative to cAMP agonist control] | Potency [4] | activity change, negative = inhibition [5] -2.25% [at 30.8 µM] | activation [6] 7.19% [at 30.8 µM]

Cc1ccc(-c2nc3ccc(Br)cn3c2Cc2ccccc2C(F)(F)F)cc1
active: Potency [1] 84.9 µM | Potency [4] 47.8 µM
inactive: Potency [2] | Potency [3] | Potency [5] | Potency [6]

CCC(=O)Nc1ccc(C(=O)NNC(=O)c2ccc([N+](=O)[O-])cc2)cc1
inactive: Potency [1] | Potency [2] | Potency [3] | Potency [4] | Potency [5] | Potency [6]

CCCCNC(=O)NC12CC3CC(CC(C3)C1)C2
inactive: Potency [1] | Potency [2] | Potency [3] | Potency [4] | Potency [5] | Potency [6]

Cc1nn(-c2ccccc2)c(Cl)c1/C=C1\SC(=S)NC1=O
active: Potency [1] 12 µM
inactive: Potency [2] | Potency [3] | Potency [4] | Potency [5] | Potency [6]

COc1cc(CC(=O)Nc2ccccc2N2CCCCC2)cc(OC)c1OC
inactive: Potency [1] | Potency [2] | Potency [3] | Potency [4] | Potency [5] | Potency [6]

CCO/C(C)=N/Oc1cc(OC)cc(OC)c1
active: Potency [4] 23.9 µM
inactive: Potency [1] | Potency [2] | Potency [3] | Potency [5] | Potency [6]

CCc1ccc(OCCCSc2nc(-c3ccc(C(C)(C)C)cc3)nc3cc(=O)[nH]n23)cc1
active: Potency [1] 42.6 µM
inactive: Potency [2] | Potency [3] | Potency [4] | Potency [5] | Potency [6]

COc1ccc(-c2c(-c3ccccc3OC)oc3ccccc23)cc1F
inactive: Potency [1] | Potency [2] | Potency [3] | Potency [5] | Potency [6]
active: Potency [4] 6.75 µM

COc1ccc(C2CC(=O)n3c(nc4ccccc43)S2)cc1OC (stereo unspecified)
inactive: Potency [1] | Potency [2] | activation [3] 2.96% [at 17.1 µM, percent relative to cAMP agonist control] | Potency [4] | activity change, negative = inhibition [5] 10.2% [at 30.8 µM] | activation [6] 6.35% [at 30.8 µM]

COc1ccc(Br)cc1CNC(=O)c1ccc2nc(C(C)C)oc2c1
inactive: Potency [1] | Potency [2] | Potency [3] | outcome [4] inactive [at 12.7 µM] | Potency [5] | Potency [6]

O=C1CC(Cc2ccccc2)C(=O)N1CCc1ccc2c(c1)OCO2 (stereo unspecified)
inactive: Potency [1] | Potency [2] | activation [3] 2.14% [at 17.1 µM, percent relative to cAMP agonist control] | Potency [4] | activity change, negative = inhibition [5] -4.71% [at 30.8 µM] | activation [6] 1.4% [at 30.8 µM]

O=C(NCCCn1ccnc1)c1cc(-c2cccnc2)nc2ccc(Br)cc12
inactive: Potency [1] | Potency [2] | Potency [3] | Potency [4] | Potency [5] | Potency [6]

COc1cccc(NC(=O)CN(C)C(=O)CNC(=O)c2ccc(Oc3ccccc3)cc2)c1
inactive: Potency [1] | Potency [2] | activation [3] 6.73% [at 17.1 µM, percent relative to cAMP agonist control] | Potency [4] | activity change, negative = inhibition [5] -3.89% [at 30.8 µM] | activation [6] 29.7% [at 30.8 µM]

CCOC(=O)c1ccccc1NC(=O)CSc1nccn1Cc1ccco1
inactive: Potency [1] | Potency [2] | Potency [3] | Potency [4] | Potency [5] | Potency [6]

Cc1ccc(C(C)C)cc1OCC(=O)NC1CCCCCCC1
inactive: Potency [1] | Potency [2] | activation [3] -1.54% [at 17.1 µM, percent relative to cAMP agonist control] | Potency [4] | activity change, negative = inhibition [5] -15.5% [at 30.8 µM] | activation [6] -2.78% [at 30.8 µM]

CS/C(N)=N/N=C/c1c(O)ccc2ccccc12
inactive: Potency [2] | Potency [3] | Potency [4] | Potency [5] | Potency [6]
active: Potency [1] 21.3 µM

C[n+]1cc(C(=O)N2CCCCC2)ccc1/C=C/c1c[nH]c2ccccc12
active: Potency [2] 89.1 µM
inactive: Potency [1] | activation [3] 10.6% [at 17.1 µM, percent relative to cAMP agonist control] | Potency [4] | activity change, negative = inhibition [5] -7.76% [at 30.8 µM] | activation [6] 14.5% [at 30.8 µM]

Cc1ccc(NC(=O)COC(=O)Cn2c(C)csc2=O)c([N+](=O)[O-])c1
inactive: Potency [1] | Potency [2] | Potency [3] | Potency [4] | Potency [5] | Potency [6]

Cc1ccc(-c2csc(NC(=O)/C=C/c3ccco3)c2C(=O)O)cc1
inactive: Potency [2] | activation [3] 5.44% [at 17.1 µM, percent relative to cAMP agonist control] | Potency [4] | activity change, negative = inhibition [5] -12.5% [at 30.8 µM] | activation [6] 18.5% [at 30.8 µM]
active: Potency [1] 25.1 µM

CCOc1ccc(C(C(=O)NC2CCCC2)N(C(=O)c2snc(C(N)=O)c2N)C2CCCC2)cc1 (stereo unspecified)
inactive: Potency [1] | Potency [2] | Potency [3] | Potency [4] | Potency [5] | Potency [6]

O=C(/C=C/c1ccc([N+](=O)[O-])cc1)Nc1cccc(C(=O)Nc2ccccc2C(=O)O)c1
inactive: Potency [2] | activation [3] -2.89% [at 17.1 µM, percent relative to cAMP agonist control] | Potency [4] | activity change, negative = inhibition [5] 0.771% [at 30.8 µM] | activation [6] 4.73% [at 30.8 µM]
active: Potency [1] 22.4 µM

CCCC1CC(c2csc(N)n2)CCO1 (stereo unspecified)
inactive: Potency [1] | Potency [2] | Potency [3] | Potency [4] | Potency [5] | Potency [6]

CN1/C(=C\C=C(/C#N)C(=O)Nc2ccccc2F)C(C)(C)c2ccccc21
inactive: Potency [1] | Potency [4] | Potency [5]
active: Potency [2] 100 µM | Potency [3] 100 µM | Potency [6] 14.1 µM

CN(CC(=O)Nc1cccc(F)c1)C(=O)CN1c2cccc3cccc(c23)S1(=O)=O
inactive: Potency [2] | Potency [3] | Potency [4] | Potency [5] | Potency [6]
active: Potency [1] 75.7 µM

Cc1ccc(C(=O)O/N=C(\c2ccccc2)c2cccnc2)cc1
inactive: Potency [1] | Potency [2] | activation [3] -3.55% [at 17.1 µM, percent relative to cAMP agonist control] | Potency [4] | activity change, negative = inhibition [5] 3.07% [at 30.8 µM] | activation [6] 8.08% [at 30.8 µM]

Cc1[nH]c2ccccc2c1C(=O)C(C)OC(=O)c1ccc(Cl)nc1 (stereo unspecified)
inactive: Potency [1] | Potency [2] | activation [3] 9.38% [at 17.1 µM, percent relative to cAMP agonist control] | Potency [4] | activity change, negative = inhibition [5] -3.94% [at 30.8 µM] | activation [6] 19.4% [at 30.8 µM]

Cc1ccccc1S(=O)(=O)N1C(c2ccc(Cl)c(Cl)c2)CC=C(C(=O)O)C1c1cccc(Br)c1 (stereo unspecified)
inactive: Potency [2] | Potency [3] | Potency [4] | Potency [5] | Potency [6]
active: Potency [1] 75.7 µM

O=C(Nc1ccc(Cl)cc1C(=O)O)c1ccc2c(c1)C(=O)N(Cc1ccco1)C2=O
active: Potency [1] 39.8 µM
inactive: Potency [2] | activation [3] -2.6% [at 17.1 µM, percent relative to cAMP agonist control] | Potency [4] | activity change, negative = inhibition [5] -16.1% [at 30.8 µM] | activation [6] 16.2% [at 30.8 µM]

— PubChem BioAssay (NCATS)
